# Experimental data taken from PubChem BioAssay (NCI).
# This is part of a sample that, as a whole, favours compounds with a hit. Of some 83,000 tested, about 20% had one in any assay.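 How to read the values: 0–100, growth inhibition (40 = 60% inhibited); 0, no net growth; -100 to 0, cell death (-40 = 40% of starting cells died; -100 = all dead).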 Unmarked numbers belong to inactive results. Activity calls are given as the source filed them. Rule for the calls: active = growth percent below 10; inactive = the rest.
# Experiments:
# Test in all cases: NCI-60 one-dose screen, 48 h (100 = growth as untreated, 0 = no growth, -100 = all killed)
# Settings in all cases: 10 µM
# [1] = test system: SR leukemia
# [2] = test system: RPMI-8226 leukemia
# [3] = test system: OVCAR-8 ovarian
# [4] = test system: OVCAR-5 ovarian
# [5] = test system: OVCAR-4 ovarian
# [6] = test system: SK-OV-3 ovarian
# [7] = test system: IGROV1 ovarian
# [8] = test system: OVCAR-3 ovarian
# [9] = test system: HS 578T breast
# [10] = test system: NCI/ADR-RES ovarian
# [11] = test system: T-47D breast
# [12] = test system: BT-549 breast
# [13] = test system: MDA-MB-435 melanoma
# [14] = test system: SW-620 colon
# [15] = test system: MCF7 breast
# [16] = test system: HCT-116 colon
# [17] = test system: HCC-2998 colon
# [18] = test system: KM12 colon
Compound,growth [1],growth [2],growth [3],growth [4] [%],growth [5],growth [6],growth [7],growth [8],growth [9],growth [10],growth [11],growth [12],growth [13],growth [14],growth [15],growth [16],growth [17],growth [18]
CCOC(=O)Cn1nnc(-c2ccc(OCc3ccccc3F)cc2)n1,35.4%,90.8%,101%,92.6,86.4%,93.5%,87.9%,100%,81.2%,57%,72.6%,96.9%,-2.38% (active),83.3%,75.8%,80.1%,100%,75.6%
CNC(=O)c1cc(Oc2ccc(NC(=O)Nc3ccc(Cl)c(OC(C)C)c3)c(F)c2)ccn1,40.8%,26.8%,53.9%,85.3,24.1%,82.8%,60.8%,58.3%,64.6%,56%,9.9% (active),75.1%,43.2%,68.2%,31%,30.4%,66.7%,24.4%
Cc1cc(C)c2c(Nc3ncnc4c3sc3nc(C)cc(C)c34)n[nH]c2n1,94%,98.9%,97.8%,95.2,86.3%,106%,120%,101%,105%,100%,89.8%,101%,98.7%,101%,103%,103%,113%,111%
NC(=O)C12C(=O)NC(=O)C1(C(=O)O)C21CCCC1 (centres undefined),106%,94.6%,104%,110,104%,116%,106%,116%,107%,114%,114%,104%,100%,104%,96.3%,101%,–,113%
N#Cc1c(-c2ccccc2)nc(SCC(=O)N2CCOCC2)[nH]c1=O,90.1%,99%,99.3%,103,104%,90.7%,112%,110%,108%,103%,93.4%,88.2%,112%,106%,89.7%,99.9%,109%,114%
Nc1ccccc1NC(=O)CCCCCCC(=O)Nc1ccc2c(c1)/C(=C/c1ccc[nH]1)C(=O)N2,26.8%,-17.6% (active),26.2%,67,35.1%,38.4%,49.7%,29.3%,27.5%,93.1%,37.9%,22%,37.8%,47.4%,15.9%,17%,70.2%,13.7%
C[C@]12CC[C@H]3[C@@H](CC=C4C[C@@H](O)CC[C@@]43C)[C@@H]1CC[C@@H]2C(=O)C/C=N/O,91.6%,59.6%,91.9%,106,83.6%,97.1%,76.7%,89.8%,92.5%,84.4%,77.2%,90.2%,97.1%,102%,95.6%,79.1%,94.1%,96.6%
c1ccc(CNc2nc(Nc3ccc(-c4nc5ccccc5[nH]4)cc3)c3cn[nH]c3n2)cc1,-13.8% (active),2.15% (active),-12.5% (active),41.1,25.7%,10.8%,36.2%,-38.1% (active),-6.55% (active),6.33% (active),-30.6% (active),-24.8% (active),-6.74% (active),7.33% (active),1.71% (active),-54.5% (active),-5.53% (active),9.4% (active)
Cc1ccc(Cl)cc1Nc1nc(C(F)(F)F)ccc1C(=O)N/N=C/c1c(Cl)cccc1Cl,123%,-51.2% (active),10.6%,24.2,17.5%,-8.46% (active),-8.67% (active),-28.5% (active),-10.1% (active),5.19% (active),-10.9% (active),31%,13.1%,3.99% (active),2.24% (active),12.7%,–,-15.9% (active)
CCc1ccc(-c2nnc(COc3ccc(-c4nc5ccc(C)cc5[nH]4)cc3OC)o2)cc1,-31.5% (active),-6.63% (active),39.9%,92.4,-59.8% (active),33.9%,64.4%,41.7%,28.2%,42.1%,15%,38.8%,36.8%,86.7%,30.6%,37.1%,97.9%,50.9%
COC(=O)C1(C(=O)OC)C2C(=O)C3C(C21)C3(C(=O)OC(C)(C)C)C(=O)OC(C)(C)C (centres undefined),113%,93.8%,104%,102,101%,121%,109%,114%,97.9%,104%,102%,101%,99.9%,106%,103%,101%,112%,112%
O=[N+]([O-])c1cc2ncccc2c2ncccc12,74%,82.8%,63.3%,98.3,103%,94.4%,56.3%,84.5%,104%,75.1%,74.6%,89.6%,61.9%,85.4%,60.6%,53.5%,108%,96.3%
Nc1nc2c(nnn2C2CC(O)C(CO)O2)c(=O)[nH]1 (centres undefined),32%,36.2%,38.4%,87.8,51.4%,20.2%,67.6%,40.8%,75.4%,30.2%,49.8%,61.5%,41.1%,33.1%,37.4%,49.5%,51.3%,44.7%
O=C(Nc1cccc(-c2nc3ccccc3[nH]2)c1)c1cccc(NC(=O)c2ccco2)c1,23.5%,69.2%,87.2%,93.8,80%,102%,86.2%,98.3%,79.4%,84.9%,65.9%,96.3%,-1.71% (active),96.6%,61.8%,58.4%,96.6%,88.1%
COc1cc(/C=C/C(=O)c2cc(-c3ccccc3)ccc2O)cc(OC)c1OC,43.4%,12.3%,60.8%,93.1,68%,71.3%,83%,77.2%,82.3%,69.4%,43.4%,88.8%,55.4%,81.9%,47%,61.3%,97%,78.6%
CC1(C)CNC(=O)N1,95.2%,95.8%,99.8%,108,99.7%,95.6%,99.9%,108%,98.8%,109%,99.2%,103%,102%,102%,94.5%,91.6%,95.7%,104%
COc1cc(-c2cc(-c3cc(OC)c(OC)c(OC)c3)nc3nc(N)[nH]c(=O)c23)ccc1Oc1ccnc2cc(Cl)ccc12,5.24% (active),19.7%,42.1%,103,39%,26.2%,52.8%,-26.1% (active),36.3%,21.8%,30.3%,34.9%,-57.6% (active),19.6%,17.4%,16.1%,56.9%,13.5%
